Several values for one entry are separate records, joined by “and”; a condition that tells them apart may be missing. Equal values may be shown once. About 83,000 compounds went through this panel and 20% of them were active in at least one assay; those are over-represented in the sample as a whole.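 Plates (96-well) were seeded with cells, treated with compound at one concentration, and incubated for 48 hours before percent growth was determined.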 Activity calls are given as the source filed them. The calls were made as follows: active = growth percent below 10; inactive = the rest.

Consider 7 compounds from PubChem BioAssay (NCI).

Some test systems named below: HCT-15 colon; HT29 colon; SNB-75 CNS; SNB-19 CNS; U251 CNS; PC-3 prostate; SK-MEL-5 melanoma; UACC-62 melanoma; LOX IMVI melanoma; SK-MEL-28 melanoma; SK-MEL-2 melanoma; EKVX NSCLC; SN12C renal; TK-10 renal; ACHN renal; CAKI-1 renal; A498 renal; CCRF-CEM leukemia; MOLT-4 leukemia; UO-31 renal.
Experiment in all cases: NCI-60 one-dose screen, 48 h (100 = growth as untreated, 0 = no growth, -100 = all killed)
Common to all, as to settings: 10 µM unless noted

As for `O=C(CC1(O)C(=O)Nc2ccc(Br)cc21)c1ccc(Cl)cc1` (stereo unspecified), the growth in the assay on HCT-15 colon was 109% (inactive); with HT29 colon, 97.8% (inactive); in the assay with SNB-75 CNS it was 81.8% (inactive); in the assay on SNB-19 CNS it was 107% (inactive); with U251 CNS, 94.6% (inactive); in the assay with PC-3 prostate, 81.6% (inactive). In addition, the growth is 96.8% (inactive) in the assay on SK-MEL-5 melanoma; 98.1% (inactive) in the assay on UACC-62 melanoma; 99.3% (inactive) in the assay with LOX IMVI melanoma; 120% (inactive) with SK-MEL-28 melanoma; 97.2% (inactive) in the assay on SK-MEL-2 melanoma; 93.8% (inactive) in the assay on EKVX NSCLC. Moreover, the growth in the assay with SN12C renal is 102% (inactive); in the assay with TK-10 renal, 123% (inactive); with ACHN renal, 113% (inactive); with CAKI-1 renal it was 98.9% (inactive); with A498 renal, 97.7% (inactive); in the assay with CCRF-CEM leukemia, 103% (inactive). In addition, in the assay with MOLT-4 leukemia, the growth was 101% (inactive).
Regarding `O=Nc1ccc(NO)c2ccccc12`, the growth with HCT-15 colon is 99.5% (inactive) and 95.7% (inactive); with HT29 colon, 106% (inactive) and 35.3% (inactive); in the assay with SNB-75 CNS, 95.8% (inactive) and 90.8% (inactive); with SNB-19 CNS, 118% (inactive) and 99% (inactive); in the assay on U251 CNS, 101% (inactive) and 79% (inactive); in the assay on PC-3 prostate, 81.9% (inactive) and 36.4% (inactive). Further, the growth in the assay on SK-MEL-5 melanoma is 94.1% (inactive) and 81.3% (inactive); with UACC-62 melanoma, 95.9% (inactive) and 61.9% (inactive); in the assay on LOX IMVI melanoma, 102% (inactive) and 17.4% (inactive); in the assay with SK-MEL-28 melanoma, 113% (inactive) and 94.6% (inactive); in the assay with SK-MEL-2 melanoma, 103% (inactive) and 59.7% (inactive); in the assay with SN12C renal, 103% (inactive) and 60.5% (inactive). The growth in the assay on UO-31 renal is 88.7% (inactive) and 65.3% (inactive); in the assay with TK-10 renal, 132% (inactive) and 125% (inactive); in the assay on ACHN renal it was 97.6% (inactive) and 79.2% (inactive); in the assay on CAKI-1 renal, 83.8% (inactive) and 80.3% (inactive); in the assay with A498 renal, 74% (inactive) and 102% (inactive); in the assay on CCRF-CEM leukemia, 106% (inactive) and 57.6% (inactive). The growth in the assay on MOLT-4 leukemia is 108% (inactive) and 74.1% (inactive).
For `O=C1/C(=C/c2ccccc2[N+](=O)[O-])Cc2ccccc21`, the growth in the assay with HCT-15 colon is -56.9% (active) and 5.02% (active); in the assay with HT29 colon, -44% (active) and -37.1% (active); with SNB-75 CNS, 40.8% (inactive) and 43.5% (inactive); in the assay with SNB-19 CNS, 93.7% (inactive) and 74.1% (inactive); with U251 CNS, 24.9% (inactive) and 32.7% (inactive); with PC-3 prostate, 27.2% (inactive) and 30.4% (inactive). For the same compound, the growth in the assay with SK-MEL-5 melanoma was 47.2% (inactive) and 69.5% (inactive); in the assay on UACC-62 melanoma, 29.5% (inactive) and 25.5% (inactive); in the assay with LOX IMVI melanoma it was -61.1% (active) and 5.09% (active); with SK-MEL-28 melanoma it was 45.9% (inactive) and 4.22% (active); in the assay on SK-MEL-2 melanoma, 68.4% (inactive) and 80.5% (inactive); with SN12C renal, 20.3% (inactive) and 48.5% (inactive). The growth is -66.2% (active) and 25.9% (inactive) in the assay on UO-31 renal; -15.6% (active) and 21.2% (inactive) in the assay on TK-10 renal; -10.6% (active) and -9.61% (active) with CAKI-1 renal; -18.3% (active) and 14.1% (inactive) in the assay on A498 renal; -0.132% (active) and 4.53% (active) with CCRF-CEM leukemia; -1.54% (active) and 13.5% (inactive) with MOLT-4 leukemia.
On to `CCN(c1cc(-c2ccc(CN3CCC(/C=C/S(=O)(=O)c4ccccc4)CC3)cc2)cc(C(=O)NCc2c(C)cc(C)[nH]c2=O)c1C)C1CCOCC1`, for which the growth is 54.8% (inactive) in the assay on HCT-15 colon; 21.2% (inactive) in the assay with HT29 colon; 37.5% (inactive) in the assay with SNB-75 CNS; 80.1% (inactive) in the assay on SNB-19 CNS; 66.9% (inactive) in the assay with U251 CNS; 53.7% (inactive) with PC-3 prostate. For the same compound, the growth with SK-MEL-5 melanoma was 71.9% (inactive); with UACC-62 melanoma it was 76.6% (inactive); in the assay with LOX IMVI melanoma, 68.9% (inactive); in the assay with SK-MEL-28 melanoma, 97.9% (inactive); in the assay with SK-MEL-2 melanoma it was 92.5% (inactive); in the assay on EKVX NSCLC, 87.4% (inactive). The growth with SN12C renal is 63.6% (inactive); with TK-10 renal, 121% (inactive); in the assay with ACHN renal, 80% (inactive); in the assay on A498 renal it was 51.1% (inactive); in the assay on CCRF-CEM leukemia it was 38.2% (inactive); in the assay with MOLT-4 leukemia, 26.8% (inactive).
Turning to `Cc1ccc(Cl)cc1N1CCN(C(=O)[C@@H]2C[C@@H]2c2ccc(F)cc2)CC1`, the growth with HCT-15 colon was 85.4% (inactive); with HT29 colon, 72.7% (inactive); in the assay on SNB-75 CNS, 96.2% (inactive); in the assay on SNB-19 CNS it was 92% (inactive); in the assay with U251 CNS, 90% (inactive); in the assay on PC-3 prostate it was 69.1% (inactive). The growth is 80.7% (inactive) in the assay on SK-MEL-5 melanoma; 69.7% (inactive) in the assay with UACC-62 melanoma; 97.6% (inactive) in the assay on LOX IMVI melanoma; 103% (inactive) with SK-MEL-28 melanoma; 91.7% (inactive) with SK-MEL-2 melanoma; 88.3% (inactive) with EKVX NSCLC. Besides, the growth is 98.9% (inactive) in the assay with SN12C renal; 100% (inactive) in the assay on TK-10 renal; 93% (inactive) in the assay on ACHN renal; 69.1% (inactive) with CAKI-1 renal; 87.2% (inactive) in the assay on A498 renal; 91.5% (inactive) in the assay with CCRF-CEM leukemia. Also, in the assay with MOLT-4 leukemia, the growth was 78.5% (inactive).
Turning to `BrC1=C(Br)C(Br)(Br)C(Br)=C1Br`, the growth is 60.8% (inactive) in the assay on HCT-15 colon; 63.9% (inactive) in the assay on HT29 colon; 72.7% (inactive) in the assay with SNB-75 CNS; 92.3% (inactive) in the assay with SNB-19 CNS; 91.9% (inactive) in the assay with U251 CNS; 84.6% (inactive) with PC-3 prostate. The growth is 102% (inactive) with SK-MEL-5 melanoma; 71% (inactive) in the assay on UACC-62 melanoma; 45.5% (inactive) in the assay on LOX IMVI melanoma; 93% (inactive) in the assay with SK-MEL-28 melanoma; 95.3% (inactive) with SK-MEL-2 melanoma; 109% (inactive) with EKVX NSCLC. Besides, the growth in the assay on SN12C renal is 86.2% (inactive); with TK-10 renal, 97.8% (inactive); with ACHN renal, 88.5% (inactive); in the assay on CAKI-1 renal it was 87.3% (inactive); with A498 renal, 109% (inactive); in the assay on CCRF-CEM leukemia, 17.5% (inactive). In addition, the growth in the assay with MOLT-4 leukemia is 17.1% (inactive).
As for `Nc1nc(Nc2ccc(F)cc2)nn1C(=O)c1cc(Cl)ccc1Cl`, the growth in the assay on HCT-15 colon was 69.1% (inactive); in the assay on HT29 colon it was 70.8% (inactive); in the assay on SNB-75 CNS, 76.7% (inactive); in the assay on SNB-19 CNS, 65.8% (inactive); in the assay with U251 CNS, 76.1% (inactive); with PC-3 prostate, 75.6% (inactive). Moreover, the growth in the assay with SK-MEL-5 melanoma was 87% (inactive); in the assay on UACC-62 melanoma it was 60.8% (inactive); in the assay on LOX IMVI melanoma it was 48.4% (inactive); in the assay on SK-MEL-28 melanoma, 86% (inactive); in the assay on SK-MEL-2 melanoma, 97.3% (inactive); in the assay on EKVX NSCLC, 99.7% (inactive). The growth was 68% (inactive) in the assay on SN12C renal; 104% (inactive) in the assay on TK-10 renal; 58.9% (inactive) in the assay with ACHN renal; 51.6% (inactive) in the assay with CAKI-1 renal; 68.4% (inactive) with A498 renal; 60.4% (inactive) in the assay on CCRF-CEM leukemia. In addition, in the assay with MOLT-4 leukemia, the growth is 75.4% (inactive).
